Most compounds without a hit are left out; they make up all but 1.4% or so of the library.
ugtP null kill = growth inhibition of ugtP-null S. aureus, primary screen, RN4220 ugtP deletion, OD600; 16 h; growth inhibition, % (no concentration beside the values); 330,000 compounds, 0.54% hits; AID 1259309, 2017; in the data active = growth inhibition above about 68%;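 note: plate controls were untreated wells for no effect and antibiotic for full effect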
PrPC surface inh = inhibitors of human cell surface prion protein PrPC, primary screen, cell-based, TR-FRET; Major prion protein (Homo sapiens), P04156; 370,000 compounds, 0.43% hits; AID 720596, 2013; inhibition, % at 13.8 µM; TR-FRET read-out; in the data active = inhibition above about 24%; note: 0% = median of the test wells and 100% = reference compound wells
DUSP3 inh = VHR1 phosphatase inhibitors, primary screen, biochemical, absorbance, uHTS; 290,000 compounds, 0.52% hits; inhibition, % at 13.3 µM; Dual specificity protein phosphatase 3 (Homo sapiens), P51452; recombinant VHR phosphatase, pNPP absorbance; in the data active = inhibition above about 50%
Sa RN4220 lethal = growth inhibition of S. aureus RN4220, primary screen, OD600 | 16 h | 330,000 compounds, 0.33% hits | inhibition, % (no concentration beside the values); in the data active = inhibition above about 85%;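 note: plate controls were untreated cells for no effect and reference antibiotic for full effect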
BJeLR viability = MLPCN primary cell-based screen for lethality selective to Ras in HRASV12 cells. AID 1554, 2009. BJeLR (HRASV12) viability, CellTiter-Glo ATP luminescence, 48 h. inhibition, % (no concentration beside the values). 300,000 compounds, 0.17% hits; in the data active = inhibition above about 50%
SARS 3CLpro inh = SARS-CoV 3CLpro protease inhibitors, primary screen, biochemical, quenched FRET. Replicase polyprotein 1ab (Severe acute respiratory syndrome coronavirus), P0C6X7. inhibition, % at 6 µM. recombinant SARS-CoV 3CLpro, quenched FRET peptide cleavage. 290,000 compounds, 0.14% hits; in the data active = inhibition above about 12%
PrPC TRFRET cf = confirmation of inhibitors of cell surface human prion protein, confirmation, cell-based, TR-FRET. shares compounds with PrPC surface inh. cell surface PrPC level. inhibition, % at 13.8 µM. 1,500 compounds, 65% hits. AID 743200, 2013; in the data active = inhibition above about 25%
LD9 tox = cytotoxicity in LD9 cells, cytotoxicity control for cell surface PrPc inhibitor project, cell-based, luminescence, high throughput. inhibition, % at 13.8 µM. 1,500 compounds, 29% hits. luminescence viability. shares compounds with PrPC surface inh; in the data active = inhibition above about 9.5%
* marks the source's active call; other numbers are inactive results; · = no result shown.

SMILES	ugtP null kill	PrPC surface inh	DUSP3 inh	Sa RN4220 lethal	BJeLR viability	SARS 3CLpro inh	PrPC TRFRET cf	LD9 tox
COC(=O)c1sc(NC(=O)C2CCCCC2C(=O)O)c(C(=O)OC)c1C (centres undefined)	-3	27*	-6	5	-6	2	42*	-9
Cc1ccc2c(c1)C1C(CO2)C(c2ccccc2)[C@@]2(C)C(=O)NC(C)C(=O)N12 (some centres undefined)	0	·	·	2	·	·	·	·
CC(=O)C1=C(C)N(CC2CC2)C(=O)NC1c1ccccc1 (centres undefined)	-11	·	·	1	·	·	·	·
N#Cc1c(-c2ccccc2)nc(SCC(=O)Nc2ccccc2F)[nH]c1=O	3	15	-14	4	·	2	·	·
COCc1ccccc1C1=CC(=O)CC(c2ccc(F)cc2)C1 (centres undefined)	5	·	·	2	·	·	·	·
COc1ccc2ccccc2c1/C=N/NC(=O)c1cccc([N+](=O)[O-])c1	·	26*	16	·	2	-5	-1	-9
COc1ccc(CCNC(=O)CSc2nn3c(=O)c(C)nnc3s2)cc1OC	6	25*	-5	2	-5	0	3	-8
CCOC(=O)Cn1cc(/C=C/[N+](=O)[O-])c2ccccc21	6	-9	7	11	-11	1	·	·
COC(=O)[C@H]1[C@@H](O)[C@@]2(O)c3c(OC)cc(OC)cc3O[C@@]2(c2ccc(OC)cc2)[C@@H]1c1ccc(F)cc1	·	83*	·	·	·	·	91*	20*
O=C(CCc1ccccc1)Nc1cccc(NC(=O)CCc2ccccc2)c1	2	25*	19	1	-10	2	11	-4
Brc1cc2[nH]cnc2c2ccccc12	-21	61*	-11	3	14	0	79*	-8
COc1ccc(C(=O)NNC(=O)CSc2nc(C(C)C)nc3ccccc23)cc1	0	81*	20	6	-7	-1	101*	-17
C=CCC(CC(=O)N(CCO)Cc1ccccc1)C(=O)NC(COC(=O)C(CC=C)Cc1ccc(F)cc1)Cc1ccccc1 (centres undefined)	18	·	·	-7	·	·	·	·
CCOC(=O)C1C2COc3ccc(Br)cc3C2N2C(=O)CN(Cc3ccco3)C(=O)[C@@]12C (some centres undefined)	-17	·	·	4	·	·	·	·
O=C(Nc1ccc(S(=O)(=O)Nc2nccs2)cc1)c1nn(-c2ccccc2)ccc1=O	-5	-10	39	2	3	-8	·	·
Cc1ccc(NC2CCCN(C(=O)CCc3ccncc3)C2)cc1C (centres undefined)	-6	3	19	-2	7	-1	·	·
C(=N\N1CCOCC1)/c1cccs1	·	4	37	·	-7	-6	·	·
CN(C)c1ccc(-c2ccc(C3C4C=CCC[C@@]4(C)C(=O)N3Cc3ccccc3)c(F)c2)cc1 (some centres undefined)	8	·	·	0	·	·	·	·
O=C(Cn1nnc2ccccc21)c1ccc([N+](=O)[O-])cc1	3	-16	3	10	-2	5	·	·
O=C(O)CC(C(=O)O)N1C(=O)/C(=C/c2ccc(-c3nc4ccccc4s3)o2)SC1=S (centres undefined)	-11	-16	21	-1	-1	-11	·	·
NC1=NCC(Cc2ccccc2)N1CCc1cccc(F)c1 (centres undefined)	-4	·	·	6	·	·	·	·
S=c1nc(Cc2ccc(Cl)cc2)[nH]c2ccccc12	12	29*	24	-10	-3	4	60*	-3
CC1COC(=O)C(Cc2ccc(F)cc2)CCC=CCC(CC(=O)NCCO)C(=O)N1 (centres undefined)	0	·	·	5	·	·	·	·
Cc1nc(N2CCN(Cc3ccc4c(c3)OCO4)CC2)c2oc3ccccc3c2n1	19	48*	·	10	·	·	11	15*

From PubChem
